From PubChem BioAssay

Assay: adipocyte viability effects, profiling panel, cell-based, 3T3-L1 adipocytes, calcein-AM fluorescence, 48 h, basal (AID 1163)
Conditions: 3T3-L1 adipocytes viability, higher = more signal
Further: test concentration not given here.

| SMILES | z-score |
| --- | --- |
| O=C1OCCC=C[C@H]2OC34C=CCN(c5ccc(Cl)cc5)C(=O)[C@H]3N(CCCCCCO)C(=O)[C@@H]4C12 (stereo partly specified) | -0.043 |
| CCOC(=O)C[C@H]1[C@H](OC(=O)c2ccccc2-c2ccccc2)[C@@H](NC(=O)c2ccc3ccccc3n2)c2cc(OCCCO)ccc2N1C(=O)c1ccccc1 | 0.197 |
| COC(=O)[C@@]1(Cc2ccc(OC)cc2)[C@H]2c3cc(C(=O)N4CCCC4)n(Cc4ccc(S(C)(=O)=O)cc4)c3C[C@H]2CN1C(=O)c1ccccc1 | 0.842 |
| C=C[C@@H](C)[C@@H](OC(=O)Nc1ccc(SC)cc1)c1ccc(OCCO)cc1 | 0.248 |
| NCCCCCNC(=O)[C@@H]1C[C@@H]2C(=O)N3CCC[C@H]3C(=O)N2[C@@H]1c1ccc(O)cc1 | 0.485 |
| O=C1OCCC/C=C\[C@H]2OC34C=CCN(c5ccc6ccccc6c5)C(=O)[C@H]3N(CCCO)C(=O)[C@@H]4C12 (stereo partly specified) | 1.34 |
| CC(=O)NCCCC[C@@H]1NC(=O)[C@@H]2C[C@H](C(=O)NCCCCCCN)[C@H](c3cccc(OCCO)c3)N2C1=O | 0.691 |
| COCCOC(=O)N1C(=O)[C@@]2(c3cc(C#CCNC(N)=O)ccc31)[C@H](c1ccc(OCCO)cc1)N1[C@H](c3ccccc3)[C@H](c3ccccc3)OC(=O)[C@H]1[C@@H]2C(N)=O | -0.0118 |

Assay: HepG2 cell viability effects, profiling panel, calcein-AM fluorescence, 48 h, basal (AID 1164)
Conditions: higher = more signal

| SMILES | z-score |
| --- | --- |
| CC(C)(C)OC(=O)CC[C@]1(C(=O)N2CCCCC2)COC(c2ccc(OCCCO)cc2)=N1 | -0.614 |
| O=C1[C@@]23C=C(Br)[C@H](C[C@@H]2COC3)[C@@]12CO2 | -0.493 |
| O=C1C[C@@](C(=O)NCc2ccccc2)(c2ccc([N+](=O)[O-])cc2)[C@@H](c2ccc(CO)cc2I)N1CC12CC3CC(CC(C3)C1)C2 | -2.67 |
| O=C1C[C@@](C(=O)NCC(F)(F)F)(c2ccc([N+](=O)[O-])cc2)[C@@H](c2ccc(CO)cc2)N1CC12CC3CC(CC(C3)C1)C2 | -1.57 |
| CN1C(=O)C2C=CC(C(O)c3ccc(I)cc3)N(Nc3ccccc3)C2C1=O (stereo unspecified) | -0.268 |
| COc1cc(C(O)C2C=CC3C(=O)N(Cc4ccccc4)C(=O)C3N2n2cnnc2)cc(OC)c1OC (stereo unspecified) | 1.67 |
| C=C(COC)/C(=C/C[C@@H](OC(=O)c1ccncc1)c1ccccc1OCCO)c1cc(C(=O)OC)ccc1OC | -0.11 |
| CC(C)C[C@@H]1NC(=O)[C@@]23C(=O)N[C@@H](Cc4ccccc4)C2[C@H](C)[C@@]2(C)O[C@H]2C3/C=C/C/C=C\CNC(=O)[C@@H](C)NC1=O (stereo partly specified) | -0.0346 |
| CCCNC(=O)[C@@]1(Sc2ccc(C)cc2)CC(=O)N(C(C)C)[C@@H]1c1ccc(CO)cc1I | -0.658 |
| CN1C(=O)C2C(C1=O)C1C=C(CCCO)C2C(c2cccs2)N1Cc1cc2c(cc1Br)OCO2 (stereo unspecified) | 0.557 |
| C=C(CCCC)/C(=C/C[C@H](OC(C)=O)c1ccc(OCCO)cc1)c1cc(C(=O)OC)ccc1OC | 1.74 |
| COC(=O)[C@@]1(Cc2ccc(OC)cc2)[C@H]2c3cc(C(=O)N4CCCC4)n(Cc4ccc(OC(F)(F)F)cc4)c3C[C@H]2CN1C(=O)c1ccccc1 | -0.871 |
| CS(=O)(=O)CCOC(=O)C1=CC(CCCO)=CC(C2CC2)N(Cc2cccc(OC(F)(F)F)c2)C=C1C(=O)OCCS(C)(=O)=O (stereo unspecified) | 0.572 |
| COC(=O)C1=CC(CCCO)=CC(C)N(Cc2cccc(OC(F)(F)F)c2)C=C1C(=O)OC (stereo unspecified) | 0.966 |
| [N-]=[N+]=NCc1ccccc1[C@@H]1OC(c2ccc(OCCCO)cc2)=N[C@]1(Cc1ccccc1)C(=O)NCCN1CCOCC1 | 0.91 |
| CC(C)C(=C=CC[C@@H](O)c1cccc(OCCO)c1)C[C@@H](O)c1ccccn1 | -0.295 |
| O=C(NCC(O)CO)[C@@]1(CCS(=O)(=O)c2ccccc2)COC(c2ccc(OCCCO)cc2)=N1 (stereo partly specified) | 0.261 |
| CCOC(=O)C1=C[C@@H](c2ccccc2)N(S(=O)(=O)c2ccc(C)cc2)[C@H]1c1ccccc1 | -0.813 |
| CC(C)OC(=O)CC(=O)CC(O)c1ccc([N+](=O)[O-])cc1 (stereo unspecified) | 0.714 |
| COC(=O)C1N=C(c2ccc(OCCCO)cc2)N(c2ccccc2)O1 (stereo unspecified) | 0.634 |
| NC(=O)NCC#Cc1ccc2c(c1)[C@]1(C(=O)N2)[C@H](C(=O)N2CCN(c3ncccn3)CC2)[C@H]2C(=O)O[C@H](c3ccccc3)[C@H](c3ccccc3)N2[C@@H]1c1ccc(OCCO)cc1 | -1.12 |
| [N-]=[N+]=Nc1ccccc1C[C@]1(C(=O)O)N=C(c2ccc(OCCCO)cc2)O[C@H]1c1ccccc1 | 1.28 |
| C=C(/C(=C/C[C@@H](OC(C)=O)c1ccc(OCCO)cc1)c1cc(C(=O)OC)ccc1OC)C(C)C | 0.747 |
